# In PubChem BioAssay (NCI):
# Compounds without any hit were thinned out: in the full panel of roughly 79,000, 15% have a hit. Values without a mark were called inactive. Activity calls are given as the source filed them. Cut-off read from the data, not from the text of the source: active = growth inhibition above about 70%; inactive = the rest. Where a SMILES comes first, the peptide text is derived from it. The star is where a group is joined. Boc = CC(C)(C)OC(=O)*; OSu = O=C1CCC(=O)N1O*
# Assays:
# [1] = NCI Yeast Anticancer Drug Screen. Data for the rad50 strain (AID 155);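 note: 0% = growth of vehicle-only cultures of the same strain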; conditions: S. cerevisiae rad50 strain growth inhibition; at 50.0 µM; active compounds read high
# Procedure, shortened: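 Growth of the mutant yeast was measured after compound exposure and referenced to vehicle-treated cultures.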
# [2] = NCI Yeast Anticancer Drug Screen. Data for the mec2-1 strain (AID 157); conditions: S. cerevisiae mec2-1 strain, at 50.0 µM, active compounds read high
# Procedure, shortened: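 Vehicle-treated cultures served as reference for growth inhibition of compound-exposed mec2-1 yeast.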
# [3] = NCI Yeast Anticancer Drug Screen. Data for the sgs1 mgt1 strain (AID 161);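 note: 0% = growth of cultures given vehicle only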; conditions: S. cerevisiae sgs1 mgt1 strain, at 50.0 µM, active compounds read high
# Procedure, shortened: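 Inhibition of yeast growth, normalised to vehicle-treated controls, is reported for a strain bearing genetic alterations in DNA damage repair.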
# [4] = NCI Yeast Anticancer Drug Screen. Data for the cln2 rad14 strain (AID 165);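 note: 0% = growth equal to vehicle treated cultures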; conditions: S. cerevisiae cln2 rad14 strain, at 50.0 µM, active compounds read high
# Procedure, shortened: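 Each compound was tested on cln2 rad14 yeast. Inhibition of growth was calculated against vehicle-exposed controls.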
# [5] = NCI Yeast Anticancer Drug Screen. Data for the bub3 strain (AID 167); conditions: S. cerevisiae bub3 mutant strain, at 50.0 µM, active compounds read high
# Procedure, shortened: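 Whole-cell yeast assay. The mutant strain was incubated with compounds, and growth inhibition was determined by comparison with vehicle-treated cells.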
# [6] = NCI Yeast Anticancer Drug Screen. Data for the mlh1 rad18 strain (AID 175); conditions: S. cerevisiae mlh1 rad18 strain growth inhibition; at 50.0 µM; active compounds read high
# Procedure, shortened: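 Vehicle-treated cultures served as the reference for growth inhibition in a yeast strain carrying DNA damage repair alterations exposed to each compound.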
Structure (SMILES),growth inhibition [1],growth inhibition [2],growth inhibition [3],growth inhibition [4],growth inhibition [5],growth inhibition [6]
O=C1CCCCCCCCCCC1Sc1ccccc1 (stereo not given),-23.2%,-36.6%,-6.8%,3.1%,7.3%,-28.9%
CC(Cc1ccccc1)Nc1ccccc1 (stereo not given),17.8%,3.5%,31.4%,-10.3%,-12.5%,62.4%
CCC(=O)Oc1ccc(C(OC(=O)CC)OC(=O)CC)cc1OC,-9.1%,-9.1%,11.8%,-20.2%,9.45%,8.05%
COc1ccc(S(=O)Cc2cc(OC)c(OC)c(OC)c2)cc1 (stereo not given),-7.9%,-19.9%,-61.7%,-19.8%,-14.3%,-23.7%
CCOC(=O)/C=C1/Nc2cc(F)c(F)cc2NC1=O,-36.1%,14.1%,16%,13.8%,14.6%,-56%
CCOC(=O)C1CCC/C1=N/Nc1ccc([N+](=O)[O-])cc1[N+](=O)[O-] (stereo not given),-1%,10.6%,3.25%,-21.9%,-5.3%,-4.75%
CCC1=CCN2CCC34c5cc(C6(C(=O)OC)CC7CC(CC)CN(CCc8c6[nH]c6ccccc86)C7)c(OC)cc5N(C)C3C(O)(C(=O)OC)C(OC(C)=O)C1C24 (stereo not given),0.2%,9.25%,-3.95%,3.95%,-1.55%,10.6%
O=C(N/N=C/c1ccc(Cl)c([N+](=O)[O-])c1)C(O)(c1ccccc1)c1ccccc1,10.2%,-2.7%,12.4%,-4.45%,-1%,-19.1%
O=C(CNC(=O)C(CO)NC(=O)OCc1ccccc1)OCc1ccccc1 (stereo not given),12.4%,3%,9.35%,4.1%,-0.1%,4.35%
c1ccc2c(c1)ccc1nc3c4ccccc4c4ccccc4c3nc12,13.6%,-2.85%,-6.9%,-3.45%,13%,13.8%
Cc1ccc(C2(C)NC(=S)N(NC(N)=S)C2=S)cc1 (stereo not given),32.3%,19.8%,7.15%,3.25%,4.65%,21.8%
CC(C)(C)OC(=O)NC(Cc1ccc(O)cc1)C(=O)NC(CCCCN)C(=O)NC(Cc1ccc(O)cc1)C(=O)NC(CCCCN)C(=O)ON1C(=O)CCC1=O (stereo not given) (Boc-YKYK-OSu; configuration not given here),-12.2%,-15.5%,-6.7%,29.1%,-2.8%,4.45%
O=c1[nH]c(=S)[nH]c2[nH]c(=S)ncc12,-26.8%,-43.1%,-31.8%,1.9%,-13.1%,-15.1%
CC(=O)N(CN1C(=O)CCC1C(=O)O)c1ccccc1Cl (stereo not given),10.3%,14.4%,-13.6%,-4.35%,-3.85%,-40.5%
Cc1cc(Br)c(NC(=S)SCc2ccc(Cl)cc2)cc1C,88.2% (active),80% (active),82.6% (active),63.5%,80% (active),95.8% (active)
CCOC(=O)NC(=O)c1cn(CCN2CCN(c3ncnc4nc[nH]c34)CC2)c(=O)[nH]c1=O,18.9%,16.6%,14.4%,12.7%,-4.3%,23.1%
NC(=O)c1cn2ccccc2c1[N+](=O)[O-],8.25%,27.6%,3.35%,-20.2%,2.8%,5.2%
CCN1C(=O)c2ccccc2C1=O,11.8%,-9.85%,-5.25%,-16.9%,5.95%,24.1%
OCc1c(-c2ccc(Cl)cc2)c(-c2ccc(Cl)cc2)c2n1CCC2,-0.65%,-18%,1.3%,90.4% (active),-2.35%,-6.85%
CCCC(=O)Oc1ccc(Br)cc1,6.6%,-22.4%,-5.25%,12.8%,-17.9%,20.9%

Structure (SMILES),growth inhibition [1],growth inhibition [2],growth inhibition [3],growth inhibition [4],growth inhibition [5],growth inhibition [6]
O=C(O)CC1CC(=O)c2cccn21 (stereo not given),-4.35%,4.85%,-8.15%,3.6%,0.8%,-34%
NC(=S)N/N=C/C1=C(Cl)c2ccccc2C1,7.45%,6.5%,1.15%,-4.45%,-2.55%,13.2%
O=C1/C(=C\c2ccc(O)cc2)CCC/C1=C/c1ccc(Cl)c(Cl)c1,-0.5%,27.4%,7.15%,35.5%,-4.85%,24.6%
CCN(CCC#N)c1cccc(C)c1,-12.2%,1.6%,-5.75%,9.8%,-16.8%,-7.55%
O=C(O)c1cccc2cnccc12,-40.6%,-17.6%,-26.9%,1.3%,-13.3%,-8.7%
CC1(COc2ccccc2)NC(=O)c2ccccc2O1 (stereo not given),-5.85%,-13.4%,10.6%,-46.2%,0.85%,-6.25%
CC(=O)/C(C)=N/Nc1ccccc1,7.35%,8.6%,-2.6%,-11%,-5.7%,11%
COc1cc(OC)c(NC(=O)Nc2ccc([N+](=O)[O-])cc2OC)cc1Cl,-21.6%,-17.6%,-7.15%,-49.1%,1.25%,-7.2%
O=C(O)C1CCC1C(=O)O (stereo not given),-18.1%,-24.1%,-23.5%,-23.9%,10.2%,-2.5%
Cc1sc2[nH]c(=O)oc(=O)c2c1C,44%,-10.1%,36.2%,30.1%,10.5%,55.8%
CCOC(OCC)c1ccccc1OC,1.85%,1.05%,4.95%,-15.1%,3.6%,-1.1%
O=C(C[n+]1cccc(C(=O)Nc2ccccc2)c1)Nc1ccc(Cl)cc1,-2.65%,-0.7%,-2.35%,0.35%,6.7%,7.35%
CCCCCCCCCCCCCCCCCC(=O)NCCCNCCCNC(=O)CCCCCCCCCCCCCCCCC,-10.9%,-21.4%,-12.2%,7.55%,-17.5%,-13.6%
Nc1nnc(-c2ccccc2)o1,9.85%,-4.8%,4.05%,-19.9%,4.8%,3.35%
CC(O)COc1ccc(OCc2ccccc2)cc1 (stereo not given),26.6%,34.6%,49.9%,10.2%,46.5%,33.9%
O=C(O)c1ccc(F)cc1F,6.25%,-15.9%,11.3%,-32.7%,-3.75%,2.85%
COc1ccc2c(c1)OC(C)(C)C(c1ccccc1)=C2c1ccc2c(c1)NCCO2,1%,-2.35%,11.1%,-38.5%,-22.6%,32.2%
CC(C)(CO)NC(=O)c1cccs1,14.8%,5.15%,1.45%,12.7%,-4.35%,-20%
CC(C)(C)C1CCC2c3c([nH]c4ccccc34)C3C(=O)N(c4cc(Cl)ccc4Cl)C(=O)C3C2C1 (stereo not given),18%,0.75%,-4.05%,5.4%,6.3%,0.9%
CCc1nc(N)nc(N)c1-c1ccc(OC)c([N+](=O)[O-])c1,3.25%,-14.7%,-27.2%,24.9%,-21.4%,7.9%
